Laboratory results reported in PubChem BioAssay (NCI).
Compounds without any hit were thinned out: in the full panel of roughly 79,000, 15% have a hit. Active and inactive are the calls of the source. No stated cut-off is given here; in the data, active means growth inhibition above about 70%; inactive means the rest.

Experiments:
[1] = NCI Yeast Anticancer Drug Screen. Data for the rad50 strain (AID 155);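 further: 0% = growth of vehicle-only cultures of the same strain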; conditions: S. cerevisiae rad50 strain growth inhibition; at 50.0 µM; active compounds read high
Outline: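 A DNA repair-deficient yeast mutant serves as the test organism; compound-induced growth inhibition is calculated against vehicle-treated cells.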

[2] = NCI Yeast Anticancer Drug Screen. Data for the mec2-1 strain (AID 157); conditions: S. cerevisiae mec2-1 strain, at 50.0 µM, active compounds read high
Outline: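 Cells of the genetically defined mec2-1 yeast strain are incubated with test compound. Inhibition of growth is calculated against vehicle-treated controls.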

[3] = NCI Yeast Anticancer Drug Screen. Data for the sgs1 mgt1 strain (AID 161);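 further: 0% = growth of cultures given vehicle only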; conditions: S. cerevisiae sgs1 mgt1 strain, at 50.0 µM, active compounds read high
Outline: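 Test agents were incubated with a DNA-repair-mutant yeast strain. Growth was then read and compared against vehicle-treated controls.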

[4] = NCI Yeast Anticancer Drug Screen. Data for the cln2 rad14 strain (AID 165);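 further: 0% = growth equal to vehicle treated cultures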; conditions: S. cerevisiae cln2 rad14 strain, at 50.0 µM, active compounds read high
Outline: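 The screen exposed genetically defined yeast (cln2 rad14) to test compounds and scored growth inhibition relative to vehicle-treated controls.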

[5] = NCI Yeast Anticancer Drug Screen. Data for the bub3 strain (AID 167); conditions: S. cerevisiae bub3 mutant strain, at 50.0 µM, active compounds read high
Outline: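 Inhibition values come from growth of compound-treated mutant yeast normalised to vehicle-treated controls.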

[6] = NCI Yeast Anticancer Drug Screen. Data for the mlh1 rad18 strain (AID 175); conditions: S. cerevisiae mlh1 rad18 strain growth inhibition; at 50.0 µM; active compounds read high
Outline: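 Compound-treated yeast growth, normalised to vehicle controls. Strain bears defined DNA repair mutations.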

Measured: growth inhibition

CCOC(=O)/C=C/C(=O)NNS(=O)(=O)CCC(N)C(=O)O (configuration not stated)
inactive: [1] -6.65% | [2] 13.4% | [3] 0.5% | [4] 2.8% | [5] 6.8% | [6] 0.45%

CC(=O)SC1CC(=O)OC1=O (configuration not stated)
inactive: [1] -3.1% | [2] -15.3% | [3] 7.1% | [4] 7.8% | [5] 0.2% | [6] 7.85%

CCCCSc1n[nH]c(C2CCC(=O)N2Cc2ccccc2)n1 (configuration not stated)
inactive: [1] -14.8% | [2] -19.1% | [3] -0.8% | [4] -12.9% | [5] -3.5% | [6] -6%

Nc1ccncn1
inactive: [1] -20.9% | [2] -0.85% | [3] -2.45% | [4] -5% | [5] -4.35% | [6] -13.8%

CC(=O)O/C1=C\CCCCCCCCCC1
inactive: [1] 6.95% | [2] -27.5% | [3] 28.3% | [4] 18.9% | [5] 13.5% | [6] -1.45%

CC(=O)c1ccccc1
inactive: [1] 1.4% | [2] -12.9% | [3] -16.1% | [4] -5.7% | [5] -18.2% | [6] -23.8%

COC1=CC(=C(c2ccc(O)c(OC)c2)c2ccc(O)c(OC)c2)C=CC1=O
inactive: [1] -2.75% | [2] -6.95% | [3] -2.55% | [4] 4.4% | [5] -22.4% | [6] -31.9%

CCCCCC(CN(C)C)C(O)CCc1ccc(Cl)c(Cl)c1 (configuration not stated)
active: [1] 98.5% | [2] 79.2% | [3] 98% | [4] 98.5% | [5] 80.5% | [6] 98.6%

NC(=O)C(=O)N/N=C(\CC1(O)C(=O)Nc2ccccc21)c1ccc2ccccc2c1 (configuration not stated)
inactive: [1] 17.4% | [2] 16.5% | [3] 7.5% | [4] 48.5% | [5] 35% | [6] 12.1%

O=S(=O)(O)CS(=O)(=O)O
inactive: [1] -21.9% | [2] -2.3% | [3] 8.3% | [4] -26.4% | [5] 4.9% | [6] -1.15%

CC(O)CCNC(=O)c1ccccc1 (configuration not stated)
inactive: [1] -10.4% | [2] -16.2% | [3] -11.3% | [4] -25.8% | [5] -13.3% | [6] -5%

C=C(NC(C)=O)C(=O)O
inactive: [1] -4.65% | [2] -7.4% | [3] -11% | [4] 4.5% | [5] 10.9% | [6] 4.15%

CNc1ccc([N+](=O)[O-])cc1C(=O)OC
inactive: [1] 8% | [2] -6.1% | [3] -8.55% | [4] -46.2% | [5] -22.9% | [6] 22.9%

CC(=O)OC1Cc2ccccc2C1OC(C)=O (configuration not stated)
inactive: [1] -1.9% | [2] 9.4% | [3] -8.8% | [4] -9.8% | [5] -19.4% | [6] 7.1%

Cc1ccc(-n2c(C)nc3c(c(C)c(C)n3-c3ccccc3)c2=N)cc1
inactive: [1] 4.1% | [2] -0.75% | [3] 4.75% | [4] -19% | [5] 15.4% | [6] 6.65%

O/N=C(/CC(O)(C(F)(F)F)C(F)(F)F)c1ccccc1
inactive: [1] -9.1% | [2] -18% | [3] -7.9% | [4] -38.8% | [5] -6.9% | [6] 11.8%

COC(=O)c1ccc(/C=C2\Oc3ccccc3C2=O)cc1
inactive: [1] -54.1% | [2] -62.2% | [3] -39% | [4] -8.5% | [5] -22.9% | [6] -44.5%

S=c1nc[nH]c2c1CN(Cc1ccccc1)CC2
inactive: [1] -43.6% | [2] -2.25% | [3] 4.6% | [4] -23.4% | [5] -4.95% | [6] -6.8%

CC(CCNC(=S)S)CC(C)(C)C.[Zn+2] (configuration not stated)
inactive: [1] 9.75% | [2] 15.1% | [3] -7.55% | [4] -36% | [5] -4.65% | [6] -1%

CC1CSC(=S)N1C(=O)N1C(=S)SCC1C (configuration not stated)
inactive: [1] -42.4% | [2] -56.8% | [3] -52.9% | [4] -10.8% | [5] -43.9% | [6] -35.5%

CCN1C(=O)CC(SCCSC2CC(=O)N(CC)C2=O)C1=O (configuration not stated)
inactive: [1] 16.7% | [2] -7.7% | [3] 6.25% | [4] -6.55% | [5] 13.7% | [6] -2.45%

COC(=O)c1cccc2c1ccc1ccc3ccccc3c12
inactive: [1] -7.9% | [2] -19.4% | [3] -7.05% | [4] -84.5% | [5] -10.2% | [6] -17.9%

COC(=O)c1ccccc1N(C(=O)c1ccccc1)c1ccccc1C
inactive: [1] -16.1% | [2] -13.3% | [3] -18.9% | [4] 10.4% | [5] -11.3% | [6] -55%

CCCCCC(Nc1nncs1)Nc1nncs1
inactive: [1] -4.2% | [2] -20.5% | [3] 14.9% | [4] 6.1% | [5] 8.4% | [6] 12.6%

Nc1nc(SCc2ccccc2[N+](=O)[O-])c2[nH]cnc2n1
inactive: [1] 29.2% | [2] 22.2% | [3] 16.2% | [4] 14.1% | [5] 45.4% | [6] 34%

NNC(=O)CC1(O)CCCCC1
inactive: [1] -0.35% | [2] -9.2% | [3] 2.3% | [4] 0.4% | [5] -17.1% | [6] -19.8%

CCCCCCOC(=O)CCBr
inactive: [1] 5% | [2] 2.35% | [3] -3.15% | [4] -4.55% | [5] 4.55% | [6] 1.4%

CS(=O)(=O)c1ccc(C=O)cc1
inactive: [1] 12.8% | [2] 6% | [3] 2.25% | [4] -3.8% | [5] -1.4% | [6] 8.3%

CNC(=O)NC1NC(=O)N(C)C1=O (configuration not stated)
inactive: [1] 0.3% | [2] -12.7% | [3] -0.4% | [4] -14.6% | [5] -0.45% | [6] -12.7%

COc1ccccc1Nc1n[nH]c(=S)s1
inactive: [1] 11.5% | [2] -5.9% | [3] 58.5% | [4] 16.9% | [5] 14.1% | [6] 5.05%

CC(=O)OCCn1cnc2c(NCC=C(C)C)ncnc21
inactive: [1] -28.4% | [2] -12.4% | [3] -40% | [4] 0.75% | [5] 7.5% | [6] -45%

CCC1OC(=O)CC(O)C(C)C(OC2OC(C)C(O)C(N(C)C)C2O)C(CC=O)CC(C)C(=O)/C=C/C2(C)OC2C1C (configuration not stated)
inactive: [1] -13.4% | [2] -43% | [3] -23.5% | [4] -18.7% | [5] -28.9% | [6] -36.4%

Cc1ccc(S(=O)(=O)N(C)c2c(N)n(C)c(=O)n(C)c2=O)cc1
inactive: [1] 2.3% | [2] 5.75% | [3] 0.7% | [4] -49.3% | [5] -5.55% | [6] -4.4%

CCOC(=O)Nc1ccc(C2OCCS2)cc1 (configuration not stated)
inactive: [1] 1.05% | [2] -21.6% | [3] 9.45% | [4] -0.65% | [5] -19.8% | [6] 10.2%

CCc1ccc2c(OC(C)=O)c3ccccc3c(OC(C)=O)c2c1
inactive: [1] 36.4% | [2] 41.3% | [3] 33.4% | [4] 18.2% | [5] 46%
active: [6] 74.6%

CC1=C(C(=O)NCc2ccccc2)C(/C=C/c2ccccc2)C(C(=O)NCc2ccccc2)=C(C)N1
inactive: [1] 46% | [2] 16.1% | [3] 23.7% | [4] -22.1% | [5] 4.55% | [6] 34.3%

CC(=O)N1Cc2cncnc2C1
inactive: [1] -0.8% | [2] 5.95% | [3] -2.5% | [4] -17.1% | [5] -0.95% | [6] 23.7%

O=c1nc(Oc2ccccc2)nc2ccc(Cl)nn12
inactive: [1] 3.4% | [2] 31.4% | [3] 6.95% | [4] 5.7% | [5] 40.9% | [6] 3.1%

Cn1c(/N=C(/N)N=C(N)N)cc(=O)n(C)c1=O
inactive: [1] 12.8% | [2] 5.45% | [3] 20.3% | [4] 34.7% | [5] 29.6% | [6] 21.8%

COC(=O)C1Cc2cc3c(cc2C1=O)CCC3 (configuration not stated)
inactive: [1] -19.2% | [2] -12.8% | [3] -2.8% | [4] 6.75% | [5] 20.4% | [6] -5.45%

Cc1cc2c(=O)cc(-c3ccc(C(F)(F)F)cc3)oc2c(C(=O)O)c1C
inactive: [1] -34.6% | [2] -3.8% | [3] -2.3% | [4] 13.1% | [5] 0.4% | [6] 12.8%

CCNC(=O)c1cc2ccccc2cc1O
inactive: [1] 1.4% | [2] -6.85% | [3] -6.5% | [4] -46% | [5] -15.7% | [6] 6.55%
